Here are results for 121 compounds from PubChem BioAssay AID618 (Sanford-Burnham Center for Chemical Genomics, 2007).

Among all 87,000 compounds or so, about 540 (0.62%) were called active. How the calls were made is not given here. The entries come from a sample that favours actives as a whole. Entries with a potency or affinity are not part of this list.

A short description of this test: MT1-MMP gene expression reporter suppression – cell-based, luciferase reporter, luminescence (AID 618).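 Further: actives suppress MT1-MMP promoter-driven transcription so potencies describe inhibitors.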 As to conditions: MT1-MMP promoter luciferase reporter cells.
As to `COc1cc(/C=N/O)ccc1OCc1ccc(C(=O)O)cc1`, the result was active.

Regarding `Cc1cccc(NCc2ccccc2O)n1`, the compound was called inactive.

`O=C(NCCc1ccc(Cl)cc1)c1nnc(Cc2ccc(Cl)cc2)o1`: the result was inactive.

As to `COc1ccc(-c2noc(-c3ccc4c(c3)OCO4)n2)cc1`, the compound was called inactive.

Regarding `Cc1cccc(CSC2=NCCN2C(=O)c2ccco2)c1`, the outcome was inactive.

Regarding `CCOC(=O)c1c(C)cc(=O)oc1C`, the result was inactive.

As to `CNC(=O)Nc1ccccc1F`, the compound was classed as inactive.

Consider `Cc1ccc(S(=O)(=O)Nc2cccc3ncccc23)s1`, for which the compound was classed as active.

Take `O=C(NCC(c1cccs1)N1CCOCC1)c1ccc(Cl)s1` (stereo unspecified): the compound was classed as active.

In the case of `COc1cccc2cc(-c3cn4ccc(C)cc4n3)c(=O)oc12`, the compound was called inactive.

Consider `Clc1ccc(-c2nc(-c3ccccn3)no2)cc1Cl`, for which the outcome was inactive.

As for `O=C(/C=C/Nc1ccccc1)c1ccccc1`, the call was inactive.

Take `CC(C)(C)c1ccc(S(=O)(=O)NCc2ccc(C(=O)N3CCCC3)cc2)cc1`: the outcome was inactive.

On to `Cc1ccc2nc(NC(=O)c3ccc(Cl)s3)sc2c1`, for which the compound was called inactive.

As to `CCOc1ccc(OCc2cccc(C(=O)N3CCCC3)c2)cc1`, the compound was called inactive.

For `COc1cc(C(=O)NCCC2=CCCCC2)cc(OC)c1OC`, the compound was called inactive.

As to `COc1ccc(N(C)S(=O)(=O)c2ccc3c(c2)oc(=O)n3C)cc1`, the call was inactive.

On to `COc1ccc2nc(-c3ccccc3)[nH]c2c1`, for which the compound was called active.

Consider `CCOC(=O)c1n[nH]c2ccccc12`, for which the call was inactive.

For the compound `CCC(=O)Nc1ccc2oc(-c3cccc(C)c3)nc2c1`, the outcome was active.

In the case of `CCOC(=O)c1[nH]c(C)c(C(=O)Nc2ccccc2C)c1C`, the outcome was active.

For the compound `CCC1(c2ccccc2)NC(=O)N(CC(=O)Nc2cccc(C#N)c2)C1=O` (stereo unspecified), the result was inactive.

With `COc1ccccc1N(CC(=O)NC1CCCC1)C(=O)CCC(=O)Nc1cc(C)on1`, the result was inactive.

Regarding `O=C(/C=C\Nc1cccc(F)c1)c1ccc2c(c1)OCO2`, the result was inactive.

As for `c1ccc(-c2noc(-c3cccnc3)n2)nc1`, the result was inactive.

Turning to `CCOC(CNC(=O)c1ccc2nc(N3CCC(C)CC3)sc2c1)OCC`, the result was inactive.

Turning to `COCCn1cc(C(=O)NCCCN2CCC(C)CC2)c2c3ccccc3n(C)c2c1=O`, the compound was classed as inactive.

With `Cc1ccc(N=Cc2ccc(N(C)C)cc2)cc1`, the result was inactive.

Regarding `CCOC(=O)C(C(=O)OCC)=C1OC(=O)c2ccccc21`, the call was inactive.

In the case of `Cc1csc2ncc(C(=O)Nc3ccc(C(F)(F)F)cc3)c(=O)n12`, the call was inactive.

As to `CCn1cc(Br)c(C(=O)Nc2cccc(SC)c2)n1`, the outcome was inactive.

On to `CSc1ccccc1N=CC1=C(O)CC(C)(C)CC1=O`, for which the compound was called inactive.

In the case of `COCCn1nnnc1CN1CCC(C)CC1`, the result was inactive.

As for `Fc1ccccc1-c1nc(-c2ccccc2)no1`, the compound was classed as inactive.

With `CC(C)CC(=O)Nc1ccc(-c2cn3ccsc3n2)cc1`, the compound was classed as inactive.

In the case of `Cc1ccc(-n2c(SCC(=O)NCc3ccco3)nnc2-c2cccnc2)c(C)c1`, the result was inactive.

Consider `CNS(=O)(=O)c1ccc(Oc2ccc(S(=O)(=O)NC)cc2)cc1`, for which the outcome was inactive.

`COc1ccc(C(=O)C(CN2CCOCC2)c2ccccc2)cc1F` (stereo unspecified): the compound was called inactive.

Take `CCCCS(=O)(=O)/C=C/[C@H]1[C@H](S(=O)(=O)CCCC)[C@H]2C=C[C@@H]1C2`: the compound was called inactive.

Turning to `CCn1c(C(=O)Nc2ccsc2C(=O)OC)cc2sc(Cl)cc21`, the compound was called inactive.

For `COc1ccc(C2=NOC(C(=O)NCc3cccs3)C2)cc1OC` (stereo unspecified), the compound was classed as active.

With `CCOC(=O)c1c(C)[nH]c(C(=O)OCC(=O)N2CCc3ccccc32)c1C`, the compound was called inactive.

As to `Cc1nc(NC(=O)c2cc3c(s2)CCCCC3)sc1C(=O)N(C)C`, the result was inactive.

As to `COc1ccc(C(c2sc3nc(C)nn3c2O)N2CC(C)OC(C)C2)cc1OC` (stereo unspecified), the compound was classed as inactive.

As for `CCN(CC)CCCNC(=O)c1sc2nc(-c3ccc(F)cc3)cn2c1C`, the outcome was inactive.

In the case of `COc1cccc(-c2nc(-c3ccccc3)no2)c1`, the compound was called inactive.

For the compound `c1ccc2oc(-c3ccc4nc[nH]c4c3)nc2c1`, the call was inactive.

`CC1C(=O)CCN(C(C)(C)C)C1C` (stereo unspecified): the result was inactive.

Consider `Cc1ccc2[nH]c(C(=O)O)c(-c3ccccc3)c2c1`, for which the outcome was inactive.

As for `COCCn1c(C)cc(C(=O)CSc2ncn[nH]2)c1C`, the outcome was inactive.

Take `CCOc1ccccc1N(C(=O)CNS(=O)(=O)c1ccccc1)C(CC)C(=O)NCc1ccco1` (stereo unspecified): the compound was called inactive.

For the compound `CCOC(=O)c1ccc(NC(=O)CN2CCN(CCN=CC3=C(O)CC(C)(C)CC3=O)CC2)cc1`, the compound was classed as inactive.

On to `CCCCCOc1ccc(C(=O)C(c2ccccc2)N2CCOCC2)cc1` (stereo unspecified), for which the compound was called inactive.

`CC1CN(Cc2nc3c(c(=O)[nH]c(=O)n3C)n2CC(N)=O)CC(C)O1` (stereo unspecified): the result was inactive.

With `CCOc1ccccc1C(=O)Nc1nnc(CC)s1`, the call was inactive.

Regarding `Cc1nnc(NC(=O)c2sc3ccccc3c2Cl)s1`, the call was active.

On to `COc1cc(OC)cc(-c2nc3cc(C)ccc3o2)c1`, for which the result was inactive.

On to `COc1cc(OC)cc(-n2nnnc2SCC(=O)N2CCCC2)c1`, for which the compound was called inactive.

Consider `Cc1ccc(/C=C/C(=O)c2ccccc2)cc1`, for which the call was inactive.

Turning to `CCSc1nnc(NC(=O)CSc2nc3c(c(=O)n2C)SC(C)C3)s1` (stereo unspecified), the call was inactive.

As to `Cc1onc(-c2ccccc2)c1C(=O)Nc1ccccc1N1CCOCC1`, the compound was classed as inactive.

On to `Cc1cccc(-n2ncc3c(NC(C)C)ncnc32)c1`, for which the compound was called inactive.

On to `Clc1ccc(-c2nc3n(n2)Cc2ccccc2-3)cc1`, for which the compound was called inactive.

Consider `Cn1c(-n2c(-c3ccco3)nc3ccccc3c2=O)nc2ccccc21`, for which the result was inactive.

Take `CC1CCN(S(=O)(=O)c2ccc3c(c2)C(=NO)c2cc(S(=O)(=O)N4CCC(C)CC4)ccc2-3)CC1`: the result was inactive.

With `CCOC(=O)CSc1nnc(CNC(=O)c2ccc(OC)cc2OC)n1-c1ccc(OC)cc1`, the compound was classed as inactive.

Regarding `CC1CCCN(S(=O)(=O)c2ccc(NC(=O)CN3CCN(C)CC3)cc2)C1` (stereo unspecified), the call was inactive.

As for `COc1cccc(NC2=NCC(=O)N2Cc2cccs2)c1`, the compound was classed as inactive.

With `Cc1ccc(NC(=O)Cc2cn3ccsc3n2)nc1`, the compound was called inactive.

Turning to `CC1(C)CC(=O)c2cc(C(=O)NC3CCSC3=O)c(=O)n(-c3ccccc3)c2C1` (stereo unspecified), the call was inactive.

For the compound `COc1cc(C(=O)Nc2cc(C)ccn2)cc(OC)c1OC`, the call was inactive.

With `CCOc1ccccc1NC(=O)CN(c1ccc(OC)cc1)S(=O)(=O)c1c(C)noc1C`, the compound was called inactive.

For the compound `COc1ccc(S(=O)(=O)Nc2nnc(C(C)(C)C)s2)cc1`, the compound was classed as inactive.

As to `CC(=O)c1ccc(OCC(O)CN2CCC(C)CC2)cc1` (stereo unspecified), the compound was called inactive.

Regarding `COc1ccc(S(=O)(=O)n2nc(-c3cc(OC)c(OC)c(OC)c3)cc2N)cc1OC`, the compound was classed as inactive.

Regarding `CSCC[C@H](NC(=O)OC(C)(C)C)c1nnc(SCC(N)=O)o1`, the result was inactive.

For `Cc1ccc(-c2nc(=S)c3c(n2CC2CCCO2)CC(C)(C)OC3)cc1` (stereo unspecified), the call was inactive.

Regarding `COCCn1c(C)cc(C2=NNC(=Nc3ccc(Cl)cc3Cl)SC2)c1C`, the outcome was inactive.

Take `O=C(Cn1nc(-c2ccc(Cl)cc2)c2ccccc2c1=O)NCC1CCCO1` (stereo unspecified): the outcome was inactive.

On to `Cc1nc2cc(NC(=O)N3c4ccccc4CC3C)ccc2o1` (stereo unspecified), for which the compound was classed as inactive.

On to `CCn1c(=NC(=O)CN2C(=O)CCC2=O)sc2c(C)cc(C)cc21`, for which the compound was classed as inactive.

As for `CN(C1=NC(=O)C(CC(=O)Nc2ccc(Br)cc2)S1)c1ccc(O)cc1` (stereo unspecified), the compound was called inactive.

Take `O=C(CCCOc1ccc(Cl)cc1Cl)N1CCN(c2ccccn2)CC1`: the compound was called inactive.

`O=c1[nH]c(NCCO)nc2ncn(Cc3ccccc3)c12`: the call was inactive.

As to `Cc1nc(-c2cccc(N)c2)cs1`, the result was inactive.

Turning to `O=C(c1ccco1)N1CCN(C(=O)N2c3ccccc3Sc3ccccc32)CC1`, the call was active.

Turning to `Cc1cc(NCCCn2ccnc2)n2ncc(-c3ccccc3)c2n1`, the result was active.

As for `O=C(Cn1cnc2c(nnn2Cc2ccccc2)c1=O)N1CCN(c2ccccc2)CC1`, the outcome was inactive.

Turning to `NC(=O)c1ccccc1-c1nc(-c2ccccc2)no1`, the result was inactive.

With `O=C(c1ccccc1-c1ccccc1)N1CCCC1`, the compound was classed as inactive.

As for `Cn1c(=O)c2c(ncn2CC(=O)N2CCN(c3ccccc3F)CC2)n(C)c1=O`, the call was inactive.

Consider `Nc1cccc2cnccc12`, for which the call was inactive.

With `Cc1c(NC(=O)c2ccccc2)c(=O)n(-c2ccccc2)n1C`, the result was inactive.

As for `O=C(c1cc(-c2cccs2)nc2ccccc12)N1CCN(S(=O)(=O)c2cccc(F)c2)CC1`, the result was inactive.

On to `Cc1nnc2ccc(N3CCN(C(=O)c4ccccc4)CC3)nn12`, for which the outcome was inactive.

For the compound `O=C(CSc1ccccc1)Nc1cccnc1`, the call was inactive.

With `O=C(/C=C/Nc1cccc([N+](=O)[O-])c1)c1cccs1`, the outcome was inactive.

Take `CCOC(=O)c1c(C)c(C(=O)Nc2ccc3c(c2)OCO3)c(C)n1C`: the compound was classed as inactive.

As to `COc1ccc(C(=O)N2CCN(c3cccc(Cl)c3)CC2)c(OC)c1`, the outcome was inactive.

Regarding `Cc1oc2ccc(O)cc2c1C(=O)OC(C)C`, the compound was called inactive.

As to `COc1ccc(NC(=O)/C(Cl)=C(/Cl)S(=O)Cc2ccccc2)cn1` (stereo unspecified), the call was active.

Turning to `S=C(Nc1ccccn1)c1ccccn1`, the compound was called inactive.

As to `c1ccc2oc(SCc3cn4ccccc4n3)nc2c1`, the outcome was inactive.

Consider `CCCCC(CC)CNC(=O)C1CCCN(S(=O)(=O)c2cnc[nH]2)C1` (stereo unspecified), for which the result was inactive.

In the case of `C/C(=C1\SC(N2CCOCC2)=NC1=O)c1ccc(C)cc1`, the result was inactive.

`O=C(COc1ccc(S(=O)(=O)NC2CCCCC2)cc1)NCC1CCCO1` (stereo unspecified): the compound was called inactive.

Regarding `CS(=O)(=O)N1CCC(C(=O)N2CCc3ccccc3C2)CC1`, the compound was called inactive.

With `COc1ccccc1C(=O)Nc1ccc2c(c1)nc1n2CCSC1`, the call was inactive.

Consider `Cc1ccc(-c2nnn(CCC(=O)NC(C)(C)C)n2)cc1`, for which the compound was called inactive.

Consider `O=C(Nc1ccc(N2C(=O)C3C4C=CC(C4)C3C2=O)cc1)Nc1nncs1` (stereo unspecified), for which the result was inactive.

On to `O=S(=O)(/N=C(\c1ccccc1)N1CCOCC1)c1cccs1`, for which the compound was classed as inactive.

With `Fc1ccc(-c2cc(C(F)(F)F)nc(N3CCCCC3)n2)cc1`, the result was inactive.

Regarding `CSc1cc(-c2ccc(Cl)cc2)n(Cc2ccccc2)c(=O)c1C#N`, the compound was classed as inactive.

With `CCN(CC)CC(O)COc1ccccc1C(=O)CCc1ccccc1` (stereo unspecified), the compound was called inactive.

For `COc1ccc(CNC(=O)[C@H](C)[C@H]2C[C@]2(C)[C@H](NC(=O)OCc2ccccc2)c2ccccc2)cc1OC`, the call was inactive.

As for `Cc1ccc(C(=O)CC2(O)C(=O)N(Cc3ccc4c(c3)OCO4)c3ccccc32)cc1` (stereo unspecified), the call was inactive.

Take `CCSc1nc(N)c(C#N)c(-c2ccco2)c1C#N`: the compound was classed as inactive.

In the case of `CCN1C(=C2C(=O)c3ccccc3C2=O)C=Cc2ccccc21`, the compound was called inactive.

In the case of `CC(C)(C)c1cc(NCCCn2ccnc2)n2ncc(-c3ccc(Cl)cc3)c2n1`, the outcome was inactive.

On to `Cc1c(C(=O)OCC(C)C)[nH]c2c1C(=O)CC(c1cccs1)C2` (stereo unspecified), for which the call was inactive.

`COc1cc(OC)cc(-c2nc3ccccc3s2)c1`: the compound was called inactive.
